# Test results taken from PubChem BioAssay (NCATS).
# Inconclusive results are not listed. A call without a number means that no potency is given here. Activity calls are given as the source filed them. Unless noted, calls come from the whole dose curve; as a rule, active = well fitted curve in the direction sought with a large enough effect; inconclusive = small, poorly fitted or top-dose-only effect, or another doubt; inactive = no such curve, though single readings can be large; an effect the other way counts as inactive or inconclusive.
# Assays:
# [1] = molecular target: Phenylethanolamine N-methyltransferase (Homo sapiens) (UniProt P11086); assay: Confirmatory Screen for Target Class Profiling of Small Molecule Inhibitors of Methyltransferases (AID 1745852); conditions: MTase-Glo luminescence, SAH detection, recombinant enzyme; measured here: PNMT max response; stronger effect = lower value
# Sequence of Phenylethanolamine N-methyltransferase (Homo sapiens) (P11086 whole entry, looked up): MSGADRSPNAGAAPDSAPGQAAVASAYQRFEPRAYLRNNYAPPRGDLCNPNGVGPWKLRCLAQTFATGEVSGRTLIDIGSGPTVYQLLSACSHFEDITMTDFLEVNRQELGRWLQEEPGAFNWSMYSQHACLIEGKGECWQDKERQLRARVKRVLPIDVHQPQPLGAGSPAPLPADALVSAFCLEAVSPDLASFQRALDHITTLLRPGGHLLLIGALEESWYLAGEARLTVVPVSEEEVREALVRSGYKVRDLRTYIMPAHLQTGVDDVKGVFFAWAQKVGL
# [2] = molecular target: Glutathione peroxidase 1 (Homo sapiens) (UniProt P07203); assay: Primary qHTS Assay for Inhibitors of Recombinant Selenoprotein Glutathione Peroxidase 1 (GPX1) (AID 1845191); conditions: recombinant GPX1, GR-coupled NADPH fluorescence, 15 min; series mostly up to 48.8 µM; note: nearly all actives have a fitted effect of over 65% in size
# Sequence of Glutathione peroxidase 1 (Homo sapiens) (P07203 whole entry, looked up): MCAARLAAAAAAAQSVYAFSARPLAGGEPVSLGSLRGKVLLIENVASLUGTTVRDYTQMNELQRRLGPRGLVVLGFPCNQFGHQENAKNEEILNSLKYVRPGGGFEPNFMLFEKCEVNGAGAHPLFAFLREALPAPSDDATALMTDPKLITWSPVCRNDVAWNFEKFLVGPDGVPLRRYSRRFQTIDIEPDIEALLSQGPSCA
# Method in brief: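 10 nM GPX1 + cpd, 30 min RT; start w/ 1 mM GSH, 0.5 mM cumene hydroperoxide, 0.5 mM NADPH, 100 nM GR, 0.01% BSA; buffer 50 mM Tris-HCl pH 7.5, 2 mM EDTA, 150 mM NaCl; Fl 340/450, 0 & 15 min.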
# [3] = Viability counterscreen for antagonist of constitutive androstane receptor (CAR) against the NCATS DSHEA and TCM libraries (AID 1794837); conditions: CAR reporter cell line viability counterscreen, qHTS; series mostly up to 40 µM;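 note: compound exposure lasted 24 h before viability reading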
# Method in brief: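 Viability was measured by CellTiter-Fluor fluorescence (405/540 nm, 1 hr) in HepG2-CYP2B6-hCAR cells. Cells were co-treated 24 hr with 48 uM CITCO (final), antagonist mode, and test substances.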
# [4] = Viability counterscreen for agonist of constitutive androstane receptor (CAR) against the NCATS DSHEA and TCM libraries (AID 1794838); conditions: HepG2 cell viability counterscreen, CAR agonist assay, co-treated with 0.75 µM CAR antagonist; series mostly up to 40 µM;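 note: cells exposed to compound for 24 h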
# Method in brief: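 Cell viability, from CellTiter-Fluor fluorescence (405/540 nm), was scored after a 24 h, 37C exposure of HepG2 cells carrying CYP2B6 reporter and hCAR to test substances in presence of 0.75 uM PK11195.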
# [5] = molecular target: Nuclear receptor subfamily 1 group I member 3 (Homo sapiens) (UniProt Q14994); assay: Primary qHTS for agonist of constitutive androstane receptor (CAR) against the NCATS DSHEA and TCM libraries (AID 1794839); conditions: CAR agonist reporter cells, qHTS luminescence, CAR antagonist co-added at 0.75 µM; series mostly up to 40 µM;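 note: HepG2 cells expressing human CAR with a CYP2B6 reporter plus PK11195 antagonist; luciferase reporter luminescence read with ONE-Glo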
# Sequence of Nuclear receptor subfamily 1 group I member 3 (Homo sapiens) (Q14994 whole entry, looked up): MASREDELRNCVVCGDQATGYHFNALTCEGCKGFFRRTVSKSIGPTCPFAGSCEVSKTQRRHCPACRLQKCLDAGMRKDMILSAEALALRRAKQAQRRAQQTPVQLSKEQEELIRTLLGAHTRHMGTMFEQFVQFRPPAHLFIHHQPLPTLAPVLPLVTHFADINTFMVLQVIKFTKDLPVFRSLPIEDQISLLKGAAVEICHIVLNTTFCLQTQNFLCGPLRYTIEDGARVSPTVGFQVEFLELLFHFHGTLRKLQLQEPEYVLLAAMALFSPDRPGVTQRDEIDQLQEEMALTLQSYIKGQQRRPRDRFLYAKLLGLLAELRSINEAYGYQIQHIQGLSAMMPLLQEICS
# Method in brief: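 Agonist mode in presence of hCAR antagonist PK11195 (0.75 µM final): test substances, 24 h, 37 °C, on HepG2-CYP2B6-hCAR cells. Same-well readouts: fluorescence viability, then ONE-Glo luminescence; CITCO as reference agonist.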
# [6] = HepG2 viability counterscreen (readout 2: ATP content) against the NCATS DSHEA and TCM libraries (AID 1794840); conditions: ATP content luminescence; series mostly up to 27.3 µM;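 note: HepG2 cells exposed to substances for about 24 h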
# Method in brief: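 Readout 1: cellular protease activity, GF-AFC substrate (25 uM final, 30 min, fluorescence 380/510 nm). Readout 2: ATP content by CellTiter-Glo luminescence after 30 min at RT. Both follow ~24 h exposure of HepG2 cells (1,000/well) to substances.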
# [7] = HepG2 viability counterscreen (readout 1: protease activity) against the NCATS DSHEA and TCM libraries (AID 1794841); conditions: qHTS concentration series; series mostly up to 27.3 µM;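 note: cells exposed to compounds for about 24 h before the protease read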
# Source text: Assay Development and Screening Technology Laboratory (ADST)
# National Center for Advancing Translational Sciences (NCATS), Rockville, MD
# National Institute of Health (NIH), Bethesda, Maryland
# Dietary Supplements and Natural Products have minor oversight of their safety and efficacy. We assembled a collection of Dietary Supplements and Natural Products (DSNP) as well as Traditional Chinese Medicinal (TCM) Plant extracts, which were screened against an in vitro panel of assays, including a liver cytochrome p450 enzyme panel, CAR/PXR signaling pathways, and P-gp transporter assays, to assess their activity. This pipeline facilitated the interrogation of Natural Product-Drug Interaction (NaPDI) through prominent metabolizing pathways. In addition, we compared the activity profiles of the DSNP/TCM substances with those of an approved drug collection. Many of the approved drugs have well-annotated mechanisms of action (MOA) while the MOAs for most of the DSNP and TCM samples remain unknown. Based on the premise that compounds with similar activity profiles tend to share similar targets or MOA, we clustered the library activity profiles to identify overlap with the NCATS Pharmaceutical Collection to predict the MOAs of the DSNP/TCM substances. Overall, we highlight four significant bioactivity profiles (measured by p-values) as examples of this prediction. In addition, to assess broad cytotoxicity, we employed screening against a HepG2 cell line.
# To this end, we profiled both collections for potential CAR and/or PXR activity, employing a previously published 1536-well qHTS assay.
# PROTOCOL TABLE (as described by Inglese J, Shamu CE and Guy RK. 2007)
# SEQUENCE No. (e.g., 1, 2, 3, etc.); PARAMETER (e.g., Cells, Incubation, Reagent, etc.); VALUE; DESCRIPTION.
# 1; Cells; 5 uL; HepG2 cells, white solid-bottom tissue treated Greiner plate.
# 2; Incubation; 4 hrs; 37C, 95% humidity, 5% CO2.
# 3; Compounds; 23 nL; Kalypsis pin tool (Wako USA) equipped with a 1536-well pin head to transfer to the assay plates.
# 4; Incubation; 24 hrs; 37C, 95% humidity, 5% CO2.
# 5; Reagent; 1 uL; GF-AFC substrate.
# 6; Incubation; 30 min; 37C, 95% humidity, 5% CO2.
# 7; Read 1; Fluorescence; EnVision plate reader excitation 380 nm, emission 510 nm.
# 8; Reagent; 3 uL; CellTiter-Glo (Promega).
# 9; Centrifuge; 1000 RPM; 15 seconds.
# 10; Incubation; 30 min; room temperature.
# 11; Read 2; Luminescence; ViewLux plate reader.
# NOTES (numbers refer to Sequence numbers above)
# 1. 5 uL of HepG2 cells at 2 x 10^5 cells/mL (1,000 cells/well) were dispensed into a 1536-well white solid-bottom tissue treated plate (Greiner Bio-One) using a Multidrop Combi dispenser (Thermo Scientific). This assay use both GF-AFC substrate and Cell-Titer Glo (CTG), measuring cellular protease activity and ATP content, respectively.
# 2. Plates were incubated at 37C, 95% humidity, and 5% CO2 for ~4 hours to allow for cell attachment.
# 3. Compounds were transferred (16 nL) via pintool (Wako Automation), for a final concentration range for most substances of 15.6 nM - 31.3 uM.
# 4. Plates were incubated for ~24 hours.
# 5. 1 uL addition of GF-AFC substrate (final concentration 25 uM; MP Biomedicals).
# 6. Plates were incubated at 37C, 95% humidity, and 5% CO2 for 30 minutes.
# 7. After incubation, plates were read for fluorescence intensity (Ex/Em = 380 nm/510 nm) on an EnVision detector (PerkinElmer, Shelton, Connecticut).
# 8. Once the detection for fluorescence was completed, plates were dispensed with 3 uL of CellTiter-Glo (Promega, Madison, WI).
# 9. Plates were centrifuged for 15 seconds at 1,000 RPM's.
# 10. Plates were incubated for 30 minutes at room temperature.
# 11. Plates were then read for luminescence intensity on a ViewLux detector.
# Inglese J, Shamu CE and Guy RK, Reporting data from high throughput screening of small molecule libraries, Nature Chemical Biology, 2007, 3(8): 438-441. doi.org/10.1038/nchembio0807-438.
# [8] = NCATS anti-infectives library activity on HEK293 viability as a counter-qHTS vs the C. elegans viability qHTS (AID 1745854); conditions: HEK293 viability counter-screen; series mostly up to 41.8 µM;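 note: HEK293 cells exposed to compounds for 24 hr before the viability read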
# Method in brief: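 HEK293 cells (1,500/well) exposed 24 hr at 37C to 1:5 titrations, up to 41.7 uM final; counter-screen to a C. elegans viability qHTS. Viability by CellTiter-Glo luminescence after 10 min at room temperature; digitonin as control.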
# [9] = NCATS anti-infectives library activity on the primary C. elegans qHTS viability assay (AID 1745855; calls by dose curve); conditions: C. elegans worm area imaging, day 7; at 41.8 µM (top of the series)
# Method in brief: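 Viability read-out is GFP fluorescence of PE254-GFP-FLuc C. elegans, measured by laser cytometry (488 nm) at day 0, 3 and 7. Ten L1 worms per well were incubated 7 days at 21 °C with compounds and bacterial capsules in S medium.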
structure (smiles),measurement,setting,value
COc1cc(/C=C/C(=O)O[C@H]2[C@H](OC(=O)/C=C/c3cc(OC)c(O)c(OC)c3)O[C@H](CO[C@@H]3O[C@H](CO)[C@@H](O)[C@H](O)[C@H]3O)[C@@H](O)[C@@H]2O)ccc1O,activity,[1],-4.24%
same,Potency,[2],inactive
CCN(c1cc(C#CCN2CCOCC2)cc(C(=O)NCc2c(C)cc(C)[nH]c2=O)c1C)C1CCC(N(C)CCOC)CC1 (configuration not stated),activity,[1],4.61%
same,Potency,[2],inactive
C=C(C)[C@H]1C[C@@H](O)C(=C)CC[C@@H](O)C(=C)[C@@H](O)C1,activity,[1],4.62%
same,Potency,[2],inactive
COc1cc(C2Oc3c(OC)cc(CCCO[C@@H]4O[C@H](CO)[C@@H](O)[C@H](O)[C@H]4O)cc3C2CO)ccc1O (some centres not stated),activity,[1],4.57%
same,Potency,[2],inactive
CC1(C)CC[C@]2(C(=O)O[C@@H]3O[C@H](CO)[C@@H](O)[C@H](O)[C@H]3O)CC[C@]3(C)C(=CCC4[C@@]5(C)C[C@@H](O)[C@H](O)C(CO)(CO)C5CC[C@]43C)C2[C@@H]1O (some centres not stated),activity,[1],4.05%
same,Potency,[2],inactive
C=C1[C@H]2[C@H](O[C@@H]3O[C@H](COC(=O)/C=C/c4cc(OC)c(O)c(OC)c4)[C@@H](O)[C@H](O)[C@H]3O)OC=C(C(=O)O)[C@H]2C[C@@H]1O,activity,[1],5.16%
same,Potency,[2],inactive
CCc1nc(C(N)=O)c(Nc2ccc(N3CCC(N4CCN(C)CC4)CC3)c(OC)c2)nc1NC1CCOCC1,activity,[1],-59.8%
same,Potency,[2],inactive
CC1=C(/C=C/C(C)=C/C=C/C(C)=C/C=C/C=C(C)/C=C/C=C(C)/C=C/C2=C(C)CCCC2(C)C)C(C)(C)CCC1,outcome,[3],inactive
same,outcome,[4],inactive
same,outcome,[5],inactive
same,outcome,[6],inactive
same,outcome,[7],inactive
same,Potency,[2],inactive
CCC1CC2C(C)=CC3CCCCC3C2(C)C2(OC(=O)C(C)(O)OC2=O)O1 (configuration not stated),Potency,[2],inactive
Cc1c(-c2ccnn2C)cc(C(=O)NCc2ccc(S(C)(=O)=O)cn2)c(=O)n1-c1cccc(C(F)(F)F)c1,outcome,[8],inactive
same,Potency,[2],inactive
C[C@H]1[C@H](C)CC[C@]2(C(=O)O)CC[C@]3(C)C(=CC[C@@H]4[C@@]5(C)C[C@@H](O)[C@H](O)[C@@](C)(CO)[C@@H]5CC[C@]43C)[C@H]12,outcome,[3],inactive
same,outcome,[4],inactive
same,outcome,[5],inactive
same,outcome,[6],inactive
same,outcome,[7],inactive
same,Potency,[2],inactive
CC1=CCC(C(C)(C)O)CC1 (configuration not stated),outcome,[6],inactive
same,outcome,[7],inactive
same,Potency,[2],inactive
CC(=O)Oc1cc(C)c(OC(C)=O)c2ccccc12,Potency,[2],inactive
OC[C@H]1O[C@@H](Oc2cc(O)cc(/C=C/c3ccc(O)cc3)c2)[C@H](O)[C@@H](O)[C@@H]1O,outcome,[8],inactive
same,Potency,[2],inactive
CCOC(=O)[C@H]1O[C@@H]1C(=O)N[C@@H](CC(C)C)C(=O)NCCC(C)C,outcome,[8],inactive
same,outcome,[9],inactive
same,Potency,[2],inactive
CC1CC(O)CC(C)(C)C1(O)CCO (configuration not stated),Potency,[2],inactive
COCCN(C)Cc1ccc2nc3sc(C(=O)N(C)C4CCCCC4)cn3c2c1,activity,[1],-2.94%
same,Potency,[2],inactive
COc1ccc(/C=C/C(=O)O[C@H]2[C@@H]3C=CO[C@@H](O[C@@H]4O[C@H](CO)[C@@H](O)[C@H](O)[C@H]4O)[C@@H]3[C@@]3(CO)O[C@@H]23)cc1O,Potency,[2],inactive
CCCCC(CC)COC(=O)CC(C(=O)OCC(CC)CCCC)S(=O)(=O)O (configuration not stated),outcome,[8],inactive
CC1=C(/C=C/C(C)=C/C=C/C(C)=C/CO)C(C)(C)CCC1,outcome,[3],inactive
same,outcome,[4],inactive
same,outcome,[6],inactive
same,outcome,[7],inactive
same,Potency,[2],inactive
Cc1nnc(C(C)C)n1C1CC2CCC(C1)N2CC[C@H](NC(=O)C1CCC(F)(F)CC1)c1ccccc1 (some centres not stated),outcome,[8],inactive
same,Potency,[2],inactive
O=C(O)c1cc(O)c2cccc(O)c2c1O[C@@H]1O[C@H](CO)[C@@H](O)[C@H](O)[C@H]1O,activity,[1],-8.77%
same,Potency,[2],inactive
OCC1OC(Oc2cc(O)c3c(c2)OC(c2ccc(O)cc2)C(O)C3)C(O)C1O (configuration not stated),Potency,[2],inactive
CC1=CC(=O)C2C(C)(C)CCCC2(C)C12CCC1(COC(=O)C1)O2 (configuration not stated),activity,[1],3.04%
same,Potency,[2],inactive
COC(=O)C1=CO[C@@H](O[C@@H]2O[C@H](CO)[C@@H](O)[C@H](O)[C@H]2O)[C@@H]2[C@@H](C)[C@@H](O)C[C@H]12,outcome,[8],inactive
same,Potency,[2],inactive
Cc1c(C)c2c(c(C)c1O)CC[C@@](C)(CCC[C@H](C)CCC[C@H](C)CCCC(C)C)O2,outcome,[6],inactive
same,outcome,[7],inactive
Cc1cc(O)c(C(C)C)cc1O[C@@H]1O[C@H](CO)[C@@H](O)[C@H](O)[C@H]1O,Potency,[2],inactive
C=C1CCC2C(C)(C(=O)O)CC(O)CC2(C)C1CC/C(C)=C/C(=O)O (configuration not stated),Potency,[2],inactive
COC(=O)C1=COC(O[C@@H]2O[C@H](CO)[C@@H](O)[C@H](O)[C@H]2O)/C(=C\COC(=O)c2ccc(OC3OC(CO)C(O)C(O)C3O)c(OC)c2)C1CC(=O)OCCc1ccc(O)cc1 (some centres not stated),Potency,[2],inactive
